The sample as a whole holds a higher share of hits than the screen did.
AMPAR-TARP mod – modulators of GluA2-stargazin AMPA receptor complexes, primary screen, cell-based, membrane potential dye. HEK293 GluA2+stargazin, membrane potential dye (FDSS), glutamate EC50; hits were called plate by plate, in both directions. actives 3.5% (n = 40,000). calls only at 30 µM. Voltage-dependent calcium channel gamma-2 subunit (Mus musculus) + Glutamate receptor 2 …;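 active means any of four per-well response measures lying three or more SD from its plate-wide compound average, in either direction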
GIRK2 activator – activators of NPY4-receptor-primed GIRK2 channels, summary, cell-based, HEK293, thallium flux. HEK293 GIRK2/NPY4 cells, thallium flux fluorescence. AID 1259324, 2017. G protein-activated inward rectifier potassium channel 2 (Homo sapiens), P48051. activation (% efficacy), % for hits at 37.5 µM. 34,000 tested, under 10 active;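 active means primary screen hit, no activity in plain HEK293 cells, and in GIRK2-only cells above 5% efficacy rising with concentration; inactive means the rest, including fluorescent compounds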;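 further: efficacy is normalized control-subtracted fluorescence 15 s after thallium addition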
An asterisk follows results filed as active.

`CC(C)N1CCc2c(sc(NC(=O)c3nc4ccccc4s3)c2-c2nc3ccccc3s2)C1` gave AMPAR-TARP mod inactive.
O=C1CC(NC(=O)c2ccccc2Oc2ccccc2)CN1 (stereo not given) was read as AMPAR-TARP mod active.
Cc1c(Cl)cccc1S(=O)(=O)N1CCC(Cn2c(C)nc3ccccc32)CC1 was read as AMPAR-TARP mod active and GIRK2 activator inactive.
CCN(CC)S(=O)(=O)c1ccc(C(=O)Nc2cc(-c3cccs3)nn2CCO)cc1 was read as AMPAR-TARP mod active and GIRK2 activator inactive.
Screening Cc1ccccc1NC(=O)Cn1c(Cc2ccccc2)nc2ccccc21 returned AMPAR-TARP mod active and GIRK2 activator inactive.
CCc1cc(S(=O)(=O)N2CCN=C2c2ccccc2)ccc1OC was read as AMPAR-TARP mod active and GIRK2 activator inactive.
Cc1n[nH]c(C)c1S(=O)(=O)N1CCN(c2ccc(-c3ccccn3)nn2)CC1 was read as AMPAR-TARP mod active and GIRK2 activator inactive.
CCCOc1cn(-c2ccc(F)cc2)nc1C(=O)Nc1ccc(NC(C)=O)cc1 was read as AMPAR-TARP mod inactive and GIRK2 activator inactive.
COC(=O)c1sccc1S(=O)(=O)Nc1ccc(F)c(Cl)c1 was read as AMPAR-TARP mod inactive.
CCN(CC)CCN(C(=O)c1ccnn1C)c1nc2c(F)cc(F)cc2s1 was read as GIRK2 activator inactive.
Cn1c(=O)c2cc(C(=O)N3CCCC3)sc2n(C)c1=O was read as AMPAR-TARP mod active and GIRK2 activator inactive.
`O=C(NCC(c1cccc2ccccc12)N1CCOCC1)c1ccc(Br)cc1` (stereo not given) gave AMPAR-TARP mod active and GIRK2 activator inactive.
Screening CCOc1ccc2ccccc2c1C(=O)NCC(c1ccc(F)cc1)N1CCOCC1 (stereo not given) returned AMPAR-TARP mod active.
Screening CCCCOCC(O)CNC(C)(C)CC(C)(C)C (stereo not given) returned AMPAR-TARP mod inactive and GIRK2 activator inactive.
`Cc1cc(C)c(N2CCN(C(=O)c3cc4cc(Br)ccc4oc3=O)CC2)c(C)c1` gave AMPAR-TARP mod active and GIRK2 activator inactive.
For Cn1c(=O)c2cc(C(=O)N3CCN(c4ccccc4)CC3)sc2n(C)c1=O the results were AMPAR-TARP mod inactive.
`COc1ccc(/C=C2\SC(=S)N(c3ccc(O)cc3)C2=O)cc1` gave AMPAR-TARP mod inactive.
`O=S(=O)(NCC(O)c1ccc(C(F)(F)F)cc1)c1ccc2c(c1)CCCC2` (stereo not given) gave AMPAR-TARP mod inactive and GIRK2 activator inactive.
For Cc1ccc(C)c(S(=O)(=O)N2CCCN(CCn3cccn3)CC2)c1 the results were AMPAR-TARP mod inactive and GIRK2 activator inactive.
CN1CCN(NC(=O)C(=O)NC2CCCCCC2)CC1 was read as GIRK2 activator inactive.
Screening Cn1c(=O)c2c(ncn2CC(=O)Nc2cc(-c3ccco3)nn2CCO)n(C)c1=O returned AMPAR-TARP mod inactive and GIRK2 activator inactive.
Screening COc1cccc(-n2c(C)cn3c4c(=O)n(CCc5ccccc5)c(=O)n(C)c4nc23)c1 returned AMPAR-TARP mod inactive.
`O=C(NCCn1ncc2c(N3CCN(c4ccccc4)CC3)ncnc21)c1cc(-c2ccccc2)on1` gave AMPAR-TARP mod inactive.
For Cc1cc([N+](=O)[O-])ccc1NC(=O)c1ccc(=O)n(Cc2cccc(C(F)(F)F)c2)c1 the results were AMPAR-TARP mod active and GIRK2 activator inactive.
COC(=O)c1ccc2c(=O)n(CCC(=O)N3CCC(Cc4ccccc4)CC3)c(=S)[nH]c2c1 was read as AMPAR-TARP mod inactive and GIRK2 activator inactive.
`CCOc1ccc2ncc(S(=O)(=O)c3ccc(Cl)cc3)c(N3CCC(C(N)=O)CC3)c2c1` gave AMPAR-TARP mod inactive.
For COc1c2c(cc3c1C(CC(=O)c1ccccc1)N(C)CC3)OCO2 (stereo not given) the results were AMPAR-TARP mod active.
Screening COc1ccc(-c2ccc(C)c(NC(=O)Cc3ccc(OC)c(OC)c3)c2)nn1 returned AMPAR-TARP mod inactive and GIRK2 activator inactive.
COc1ccc2c(=O)c(-c3ccccc3OC)coc2c1 was read as AMPAR-TARP mod active and GIRK2 activator inactive.
Screening CCCNC(=O)CSc1cc(N2CCOCC2)ncn1 returned AMPAR-TARP mod inactive and GIRK2 activator inactive.
Cc1ccc(S(=O)(=O)NCCOc2ccc(-c3ccc(F)cc3)nn2)cc1C was read as AMPAR-TARP mod active and GIRK2 activator inactive.
Screening Cc1ccc(-c2nnc(CN3CCN(Cc4ccccc4)CC3)o2)cc1 returned AMPAR-TARP mod inactive and GIRK2 activator inactive.
`CN(C)CCN(C(=O)CCCS(=O)(=O)c1ccc(F)cc1)c1nc2ccccc2s1` gave AMPAR-TARP mod inactive.
`CN1CC(NC(=O)NCCCc2ccccc2)CC1=O` (stereo not given) gave GIRK2 activator inactive.
Screening Cc1csc(C(=O)NCC2CCN(C(=O)c3cc4ccccc4o3)CC2)c1 returned AMPAR-TARP mod active and GIRK2 activator inactive.
O=C(C1CC1)N1CCN(c2ccc(-c3ccc(Cl)cc3)nn2)CC1 was read as AMPAR-TARP mod inactive and GIRK2 activator inactive.
`COc1ccc(CCC(=O)Nc2sc(SCC(N)=O)nc2-c2ccccc2)cc1` gave AMPAR-TARP mod inactive and GIRK2 activator inactive.
Cc1cccc(-n2c(=O)c3c(c4cc(C)ccc4n3C)n(CC(=O)Nc3c(C)cc(C)cc3C)c2=O)c1 was read as AMPAR-TARP mod inactive.
For O=C(Nc1ccc2c(c1)N(C(=O)C1CCCC1)CC2)c1ccc(C(F)(F)F)cc1 the results were AMPAR-TARP mod inactive.
For FC(F)(F)CNCc1ccsc1 the results were AMPAR-TARP mod inactive and GIRK2 activator inactive.
For Cc1cccc(NC(=O)Cn2cccc(-c3nc(-c4ccc(Br)cc4)no3)c2=O)c1 the results were AMPAR-TARP mod inactive and GIRK2 activator inactive.
Screening COc1ccc(CNC(=O)NCC(O)(c2cccs2)C2CC2)cc1 (stereo not given) returned AMPAR-TARP mod inactive and GIRK2 activator inactive.
For O=C(NCc1cccc2ccccc12)N(Cc1ccccn1)Cc1ccco1 the results were GIRK2 activator inactive.
Cn1c(=O)c(C(=O)Nc2ccc(S(N)(=O)=O)cc2)cc2cccnc21 was read as AMPAR-TARP mod active and GIRK2 activator inactive.
Screening Cc1ccc(-c2noc(Cn3c(=O)n(Cc4ccc5c(c4)OCO5)c(=O)c4sccc43)n2)cc1C returned AMPAR-TARP mod inactive and GIRK2 activator inactive.
CCOc1ccc(-n2c(C)cn3c4c(=O)n(C(C)C(C)=O)c(=O)n(C)c4nc23)cc1 (stereo not given) was read as AMPAR-TARP mod inactive.
`Cn1c(=O)c2c(nc(N3CCOCC3)n2CCSc2nc3ccccc3s2)n(C)c1=O` gave AMPAR-TARP mod inactive.
For CSc1ccccc1CN1CCC(CNC(=O)c2ccccn2)CC1 the results were AMPAR-TARP mod active and GIRK2 activator inactive.
`Cc1cccc(C(=O)N2CCC3(CC2)CC(=O)c2ccccc2O3)c1` gave AMPAR-TARP mod active.
Screening O=C(Cn1nc2c(c1NC(=O)CC1CCCCC1)CSC2)NCC1CCCO1 (stereo not given) returned AMPAR-TARP mod inactive and GIRK2 activator inactive.

High-throughput results: PubChem BioAssay, several laboratories
